The source of these data is PubChem BioAssay (EPA / NIEHS).

Assay [1] is described as follows: ATG_TAL_CIS: Attagene CIS-FACTORIAL HepG2 Assay for human TAL Basal Promoter (AID 2282966).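 Further: background control endpoint measuring basal TAL promoter reporter mRNA not a specific factor.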 The following applies: HepG2 Attagene cis-factorial TAL promoter reporter; actives raise or lower the signal. A digest of the protocol:
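HepG2 cells were transiently transfected with promoter-driven multiplexed reporter units and dosed for 24 h. Reporter mRNA was measured by RT-PCR with capillary electrophoresis fluorescence; bidirectional fits used DMSO as baseline, serving as a background control.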

Assay [2] in a line: ATG_TGFb_CIS: Attagene CIS-FACTORIAL HepG2 Assay for human Transforming Growth Factor (TGF) (AID 2282967). The following applies: HepG2 Attagene CIS TGFb reporter, mRNA transcription; actives raise or lower the signal. Summed up: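 HepG2 cells transiently transfected with cis-promoter-driven multiplexed reporter units; 24 h compound exposure. Reporter mRNA measured by RT-PCR, 6-FAM labeling, HpaI digestion and capillary electrophoresis; bidirectional fit versus DMSO baseline.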

A short description of assay [3]: ATG_VDRE_CIS: Attagene CIS-FACTORIAL HepG2 Assay for human Vitamin D Receptor Element (VDRE) (AID 2282968). Particulars: HepG2 VDRE cis-reporter transcription, actives raise or lower the signal. Summed up:
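HepG2 cells transiently transfected with cis-element reporter units, dosed 24 h; reporter mRNA measured by RT-PCR, 6-FAM labeling, HpaI digestion and capillary electrophoresis. Activity fitted bidirectionally against DMSO baseline.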

Assay [4] has as its target Estrogen receptor (Homo sapiens) (UniProt P03372). The assay is described as follows: ATG_ERa_TRANS: Attagene TRANS-FACTORIAL HepG2 Assay for human Estrogen Receptor alpha (ERa) (AID 2282970; active means hit-call score of the fitted dose curve at least 0.9, where 1 is the maximum). The following applies: HepG2 Attagene TRANS ERa GAL4 reporter, mRNA. Summed up:
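HepG2 cells transiently transfected with multiplexed GAL4-UAS reporter units; ERa activity read via exogenous chimeric NR-Gal4 protein. After 24 hour compound exposure, reporter mRNA measured by RT-PCR with 6-FAM labelling and capillary electrophoresis; gain-of-signal fitted relative to DMSO.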

For assay [5], the target named is X-box-binding protein 1 (Homo sapiens) (UniProt P17861). The assay is described as follows: ATG_Xbp1_CIS: Attagene CIS-FACTORIAL HepG2 Assay for human X-box Binding Protein 1 (XBP1) (AID 2282972). The following applies: HepG2 XBP1 cis-element reporter, Attagene multiplex; actives raise or lower the signal. Summed up:
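HepG2 cells transiently transfected with cis-regulated multiple reporter transcription units; endogenous transcription factor activity measured 24 hours after chemical dosing. Reporter mRNA quantified by RT-PCR, 6-FAM primer extension, HpaI digestion and capillary electrophoresis; bidirectional fitting versus DMSO.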

Assay [6] deals with Glucocorticoid receptor (Homo sapiens) (UniProt P04150). The assay is described as follows: ATG_GR_TRANS: Attagene TRANS-FACTORIAL HepG2 Assay for human Glucocorticoid Receptor (GR) (AID 2282978; active means hit-call score of the fitted dose curve at least 0.9, where 1 is the maximum;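 further: activators score as hits since higher reporter transcript over DMSO is fitted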). Particulars: HepG2 Attagene TRANS GR reporter, mRNA transcription. A digest of the protocol: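 After 24 h incubation with test chemical, transfected HepG2 cells were lysed for RNA; reporter cDNA was amplified, FAM-labelled, HpaI-digested and sized on a capillary analyser. Signal gain relative to DMSO was scored.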

The target in assay [7] is Bile acid receptor (Homo sapiens) (UniProt Q96RI1). The assay can be described thus: ATG_FXR_TRANS: Attagene TRANS-FACTORIAL HepG2 Assay for Farnesoid X Receptor (FXR) (AID 2282979; active means hit-call score of the fitted dose curve at least 0.9, where 1 is the maximum;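 further: hits raise reporter mRNA above DMSO so AC50 marks FXR activation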). Particulars: HepG2 Attagene TRANS FXR-GAL4 reporter transcription. Summed up: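 HepG2 cells transiently transfected with reporter constructs in which a chimeric FXR-GAL4 protein drives a GAL4-UAS reporter; 24 h compound exposure. Reporter mRNA measured by RT-PCR, FAM labelling, HpaI digestion and capillary electrophoresis; gain-of-signal versus DMSO.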

Assay [8] in a line: ATG_M_06_TRANS: Attagene TRANS-FACTORIAL HepG2 Assay for M06 Transcription Factor (Internal Marker) (AID 2282983; active means hit-call score of the fitted dose curve at least 0.9, where 1 is the maximum;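 further: reporter transcript level by RT-PCR then capillary electrophoresis fluorescence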). The following applies: HepG2 Attagene TRANS M06 internal marker reporter. A digest of the protocol: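 HepG2 cells transiently transfected with multiplexed GAL4-UAS reporter transcription units; after 24 h compound exposure, reporter mRNA measured by RT-PCR, FAM-labelled primer extension, HpaI digestion and capillary electrophoresis. Gain-of-signal fitted versus DMSO baseline; background control readout.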

The nature of assay [9]: ATG_M_32_TRANS: Attagene TRANS-FACTORIAL HepG2 Assay for M32 Transcription Factor (Internal Marker) (AID 2282984; active means hit-call score of the fitted dose curve at least 0.9, where 1 is the maximum). The following applies: HepG2 Attagene TRANS M32 internal marker reporter. A digest of the protocol: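 HepG2 cells transiently transfected with multiple GAL4-UAS reporter transcription units, dosed for 24 hours; reporter mRNA quantified by RT-PCR, 6-FAM primer extension, HpaI digestion and capillary electrophoresis. Gain-of-signal fitted versus DMSO baseline; internal background-control marker.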

Assay [10] concerns the target Nuclear receptor subfamily 4 group A member 2 (Homo sapiens) (UniProt P43354). The assay can be described thus: ATG_NURR1_TRANS: Attagene TRANS-FACTORIAL HepG2 Assay for human Nuclear Receptor Related Protein 1 (NURR1) (AID 2282985; active means hit-call score of the fitted dose curve at least 0.9, where 1 is the maximum). Particulars: HepG2 Attagene TRANS reporter, mRNA readout. A digest of the protocol:
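HepG2 cells transiently transfected with GAL4-UAS reporter units and chimeric NR-Gal4 constructs; chemical exposure 24 h. Reporter mRNA quantified by RT-PCR, fluorescent labelling and capillary electrophoresis; gain of signal fitted relative to DMSO baseline.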

Assay [11] has as its target Transcriptional activator Myb (Homo sapiens) (UniProt P10242). The assay is described as follows: ATG_Myb_CIS: Attagene CIS-FACTORIAL HepG2 Assay for human Myeloblastosis (Myb) Proto-Oncogene Transcription Factor (AID 2282986). Particulars: HepG2 Attagene CIS-FACTORIAL Myb reporter transcription; actives raise or lower the signal. Summed up: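 After 24 h of compound dosing, total RNA from transfected HepG2 cells is reverse-transcribed and the reporter sequences amplified, labeled and separated by capillary electrophoresis. Values come from bidirectional fitting against DMSO.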

Assay [12] has as its target Nuclear respiratory factor 1 (Homo sapiens) (UniProt Q16656). The assay can be described thus: ATG_NRF1_CIS: Attagene CIS-FACTORIAL HepG2 Assay for human Nuclear Respiratory Factor 1 (NRF1) Orphan Gene (AID 2282987). The following applies: HepG2 NRF1 cis-element reporter, Attagene multiplex; actives raise or lower the signal. A digest of the protocol:
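Measured: fluorescent reporter-specific RT-PCR products from transfected HepG2 cells, separated by capillary electrophoresis. Exposure lasted 24 h. Analysis used bidirectional curve fitting with DMSO as negative control.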

The nature of assay [13]: ATG_NFI_CIS: Attagene CIS-FACTORIAL HepG2 Assay for human Nuclear Factor I (NFI) (AID 2282989). Particulars: HepG2 cis-regulatory reporter, NFI response element transcription; actives raise or lower the signal. Summed up: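 HepG2 cells transiently transfected with cis-element-driven multiplexed reporter transcription units, dosed for 24 h. Reporter mRNA quantified by RT-PCR, fluorescent labelling, HpaI digestion and capillary electrophoresis; bidirectional fit versus DMSO baseline.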

Assay [14] in a line: ATG_M_19_TRANS: Attagene TRANS-FACTORIAL HepG2 Assay for M19 Transcription Factor (Internal Marker) (AID 2282974; active means hit-call score of the fitted dose curve at least 0.9, where 1 is the maximum). The following applies: HepG2 Attagene TRANS-FACTORIAL M19 internal marker reporter. Summed up:
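Transfected HepG2 (GAL4-UAS MRTUs), 24 h compound, TriZol RNA, DNase-treated RT, reporter PCR, FAM label, HpaI digest, CE fluorescence; gain vs DMSO.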

The target of assay [15] is Oxysterols receptor LXR-alpha (Homo sapiens) (UniProt Q13133). The assay can be described thus: ATG_LXRa_TRANS: Attagene TRANS-FACTORIAL HepG2 Assay for human Liver X Receptor alpha (LXRa) (AID 2282980; active means hit-call score of the fitted dose curve at least 0.9, where 1 is the maximum). Particulars: HepG2 Attagene TRANS reporter, LXRa transactivation. Summed up:
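HepG2 cells were transiently transfected with multiplexed reporter units driven by chimeric LXRa–GAL4 fusion proteins, then dosed for 24 h. Reporter mRNA was quantified by RT-PCR, fluorescent labelling and capillary electrophoresis; gain of signal fitted against DMSO baseline.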

Assay [16] can be described thus: ATG_GAL4_TRANS: Attagene TRANS-FACTORIAL HepG2 Assay for GAL4 (Internal Marker) (AID 2282976; active means hit-call score of the fitted dose curve at least 0.9, where 1 is the maximum). The following applies: HepG2 Attagene TRANS GAL4 internal marker reporter. A digest of the protocol:
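HepG2 cells transiently transfected with multiplexed GAL4-UAS reporter constructs were dosed for 24 h. Reporter mRNA was measured by RT-PCR, 6-FAM primer extension, HpaI digestion and capillary electrophoresis, and gain of signal was fitted relative to DMSO.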

The target of assay [17] is Hepatocyte nuclear factor 4-alpha (Homo sapiens) (UniProt P41235). The assay can be described thus: ATG_HNF4a_TRANS: Attagene TRANS-FACTORIAL HepG2 Assay for human Hepatocyte Nuclear Factor 4 alpha (HNF4a) (AID 2282982; active means hit-call score of the fitted dose curve at least 0.9, where 1 is the maximum). The following applies: HepG2 HNF4a transactivation reporter, mRNA readout. Summed up: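 HepG2 cells transiently transfected with multiplexed GAL4-UAS reporter units responsive to chimeric NR-GAL4 proteins; compound exposure 24 h. Reporter mRNA quantified by RT-PCR, 6-FAM labelling, HpaI digestion and capillary electrophoresis; gain of signal versus DMSO baseline.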

Results filed as inconclusive are left out. The source made the active and inactive calls. How the source made its calls, unless noted: active means hit-call score of the fitted dose curve at least 0.9, where 1 is the maximum; inactive means score below 0.9.

Chain of Oxysterols receptor LXR-alpha (Homo sapiens) (Q13133 whole entry, looked up, the tested form may be a part): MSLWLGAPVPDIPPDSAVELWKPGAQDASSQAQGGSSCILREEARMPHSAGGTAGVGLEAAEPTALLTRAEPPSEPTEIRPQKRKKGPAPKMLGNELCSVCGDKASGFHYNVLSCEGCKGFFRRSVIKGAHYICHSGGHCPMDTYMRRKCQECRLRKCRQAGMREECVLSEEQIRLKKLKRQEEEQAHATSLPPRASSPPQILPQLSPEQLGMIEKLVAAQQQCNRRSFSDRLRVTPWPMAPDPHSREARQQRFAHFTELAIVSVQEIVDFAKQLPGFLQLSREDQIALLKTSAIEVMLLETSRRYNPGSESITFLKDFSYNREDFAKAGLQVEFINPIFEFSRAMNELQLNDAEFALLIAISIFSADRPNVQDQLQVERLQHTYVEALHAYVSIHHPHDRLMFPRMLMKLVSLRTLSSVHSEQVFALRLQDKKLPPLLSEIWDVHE
Chain of X-box-binding protein 1 (Homo sapiens) (P17861 whole entry, looked up): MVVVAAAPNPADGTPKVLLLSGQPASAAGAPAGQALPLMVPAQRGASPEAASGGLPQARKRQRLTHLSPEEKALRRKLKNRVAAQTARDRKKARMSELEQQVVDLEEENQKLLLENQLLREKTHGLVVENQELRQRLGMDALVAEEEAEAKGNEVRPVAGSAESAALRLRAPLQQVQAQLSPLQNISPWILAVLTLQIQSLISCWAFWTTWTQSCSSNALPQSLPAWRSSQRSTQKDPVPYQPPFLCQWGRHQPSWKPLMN
Chain of Glucocorticoid receptor (Homo sapiens) (P04150 whole entry, looked up): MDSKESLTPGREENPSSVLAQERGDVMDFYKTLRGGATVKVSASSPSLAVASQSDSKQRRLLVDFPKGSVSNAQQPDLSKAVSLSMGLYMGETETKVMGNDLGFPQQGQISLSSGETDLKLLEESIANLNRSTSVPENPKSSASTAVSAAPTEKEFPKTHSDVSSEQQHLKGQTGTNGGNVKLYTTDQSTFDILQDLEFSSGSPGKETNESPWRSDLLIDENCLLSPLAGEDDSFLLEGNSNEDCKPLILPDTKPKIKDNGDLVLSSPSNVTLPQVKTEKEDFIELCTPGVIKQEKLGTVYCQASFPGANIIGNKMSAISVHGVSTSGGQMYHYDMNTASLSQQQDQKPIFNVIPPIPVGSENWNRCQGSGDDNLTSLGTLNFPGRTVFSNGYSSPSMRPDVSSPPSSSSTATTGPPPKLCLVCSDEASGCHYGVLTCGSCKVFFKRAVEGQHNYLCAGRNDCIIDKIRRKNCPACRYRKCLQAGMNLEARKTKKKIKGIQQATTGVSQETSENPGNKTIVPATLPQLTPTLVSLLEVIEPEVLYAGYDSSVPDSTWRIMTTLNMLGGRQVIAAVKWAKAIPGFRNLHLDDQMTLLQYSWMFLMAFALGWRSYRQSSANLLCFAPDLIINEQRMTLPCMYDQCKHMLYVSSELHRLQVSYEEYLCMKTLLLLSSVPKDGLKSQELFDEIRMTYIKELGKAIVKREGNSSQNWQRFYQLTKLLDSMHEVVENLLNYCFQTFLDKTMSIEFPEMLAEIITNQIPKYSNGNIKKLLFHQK
Chain of Nuclear receptor subfamily 4 group A member 2 (Homo sapiens) (P43354 whole entry, looked up, the tested form may be a part): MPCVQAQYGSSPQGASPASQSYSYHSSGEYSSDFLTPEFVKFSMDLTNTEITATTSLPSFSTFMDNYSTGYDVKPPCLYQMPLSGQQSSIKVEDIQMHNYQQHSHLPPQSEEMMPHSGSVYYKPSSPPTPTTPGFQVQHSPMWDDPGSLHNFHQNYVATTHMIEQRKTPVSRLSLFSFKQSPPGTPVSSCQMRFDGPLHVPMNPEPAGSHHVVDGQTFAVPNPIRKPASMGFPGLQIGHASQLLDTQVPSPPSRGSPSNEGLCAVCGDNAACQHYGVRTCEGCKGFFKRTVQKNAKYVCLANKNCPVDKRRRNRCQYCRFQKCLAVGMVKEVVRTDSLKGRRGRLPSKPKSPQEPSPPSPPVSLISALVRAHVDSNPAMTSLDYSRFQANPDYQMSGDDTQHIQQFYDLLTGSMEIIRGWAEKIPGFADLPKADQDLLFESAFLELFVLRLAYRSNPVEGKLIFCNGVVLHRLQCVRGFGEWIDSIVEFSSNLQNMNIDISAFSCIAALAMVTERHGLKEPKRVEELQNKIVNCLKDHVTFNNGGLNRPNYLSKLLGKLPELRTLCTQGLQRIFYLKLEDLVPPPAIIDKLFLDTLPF
Chain of Transcriptional activator Myb (Homo sapiens) (P10242 whole entry, looked up): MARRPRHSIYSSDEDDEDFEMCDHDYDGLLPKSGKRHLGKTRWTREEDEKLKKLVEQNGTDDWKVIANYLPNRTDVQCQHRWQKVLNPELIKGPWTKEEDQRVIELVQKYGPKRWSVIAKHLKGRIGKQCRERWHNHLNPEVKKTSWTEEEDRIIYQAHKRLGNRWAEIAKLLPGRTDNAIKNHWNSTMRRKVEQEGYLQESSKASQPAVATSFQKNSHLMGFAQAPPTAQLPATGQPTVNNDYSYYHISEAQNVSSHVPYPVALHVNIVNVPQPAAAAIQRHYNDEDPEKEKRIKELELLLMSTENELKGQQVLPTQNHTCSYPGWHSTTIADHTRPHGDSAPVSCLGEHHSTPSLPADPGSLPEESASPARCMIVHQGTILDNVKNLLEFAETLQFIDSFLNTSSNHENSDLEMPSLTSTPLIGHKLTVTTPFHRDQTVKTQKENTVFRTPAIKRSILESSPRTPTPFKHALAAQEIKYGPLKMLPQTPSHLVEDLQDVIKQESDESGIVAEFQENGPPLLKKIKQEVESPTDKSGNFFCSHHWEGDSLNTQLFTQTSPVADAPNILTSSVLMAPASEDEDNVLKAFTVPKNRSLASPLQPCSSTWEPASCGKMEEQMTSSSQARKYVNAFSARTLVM
Chain of Nuclear respiratory factor 1 (Homo sapiens) (Q16656 whole entry, looked up): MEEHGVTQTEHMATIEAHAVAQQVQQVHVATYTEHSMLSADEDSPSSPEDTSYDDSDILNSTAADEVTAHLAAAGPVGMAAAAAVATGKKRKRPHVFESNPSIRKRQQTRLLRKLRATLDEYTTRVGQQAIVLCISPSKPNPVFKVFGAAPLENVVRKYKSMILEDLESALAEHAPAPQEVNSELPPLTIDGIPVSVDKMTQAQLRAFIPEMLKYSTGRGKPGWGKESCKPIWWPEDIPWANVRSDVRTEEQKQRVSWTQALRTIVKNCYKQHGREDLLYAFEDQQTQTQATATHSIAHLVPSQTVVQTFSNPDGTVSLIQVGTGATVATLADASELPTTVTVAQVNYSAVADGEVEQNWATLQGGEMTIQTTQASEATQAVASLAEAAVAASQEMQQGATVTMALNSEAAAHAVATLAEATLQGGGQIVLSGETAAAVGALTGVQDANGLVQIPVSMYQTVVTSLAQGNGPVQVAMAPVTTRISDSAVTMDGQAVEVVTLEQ
Chain of Bile acid receptor (Homo sapiens) (Q96RI1 whole entry, looked up, the tested form may be a part): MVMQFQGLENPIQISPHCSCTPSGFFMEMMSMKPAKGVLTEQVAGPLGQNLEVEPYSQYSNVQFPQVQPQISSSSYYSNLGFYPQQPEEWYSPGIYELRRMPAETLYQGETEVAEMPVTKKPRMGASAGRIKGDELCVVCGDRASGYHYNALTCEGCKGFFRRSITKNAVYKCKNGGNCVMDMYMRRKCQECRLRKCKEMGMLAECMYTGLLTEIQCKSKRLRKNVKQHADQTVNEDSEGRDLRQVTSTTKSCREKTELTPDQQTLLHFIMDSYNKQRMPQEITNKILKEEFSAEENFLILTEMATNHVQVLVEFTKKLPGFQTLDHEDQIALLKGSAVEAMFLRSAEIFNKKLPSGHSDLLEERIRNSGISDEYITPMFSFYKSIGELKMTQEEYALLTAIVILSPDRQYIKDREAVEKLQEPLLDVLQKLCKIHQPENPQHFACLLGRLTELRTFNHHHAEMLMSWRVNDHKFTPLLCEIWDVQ
Chain of Estrogen receptor (Homo sapiens) (P03372 whole entry, looked up, the tested form may be a part): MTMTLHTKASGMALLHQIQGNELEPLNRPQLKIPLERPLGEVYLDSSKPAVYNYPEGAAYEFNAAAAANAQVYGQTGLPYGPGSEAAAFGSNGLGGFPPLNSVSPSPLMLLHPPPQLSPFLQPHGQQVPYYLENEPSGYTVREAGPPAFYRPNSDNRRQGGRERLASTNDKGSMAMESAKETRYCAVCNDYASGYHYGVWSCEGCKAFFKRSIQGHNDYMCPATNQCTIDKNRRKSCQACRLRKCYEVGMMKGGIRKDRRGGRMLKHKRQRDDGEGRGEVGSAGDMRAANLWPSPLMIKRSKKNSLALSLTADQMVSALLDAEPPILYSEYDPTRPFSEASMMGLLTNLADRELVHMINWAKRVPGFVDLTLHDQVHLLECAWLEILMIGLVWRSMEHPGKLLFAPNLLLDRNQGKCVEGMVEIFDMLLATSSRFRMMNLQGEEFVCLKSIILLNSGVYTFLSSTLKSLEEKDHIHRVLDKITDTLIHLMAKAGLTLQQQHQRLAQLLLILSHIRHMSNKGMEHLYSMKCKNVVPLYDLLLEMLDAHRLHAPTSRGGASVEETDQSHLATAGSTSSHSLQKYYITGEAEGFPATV
Chain of Hepatocyte nuclear factor 4-alpha (Homo sapiens) (P41235 whole entry, looked up, the tested form may be a part): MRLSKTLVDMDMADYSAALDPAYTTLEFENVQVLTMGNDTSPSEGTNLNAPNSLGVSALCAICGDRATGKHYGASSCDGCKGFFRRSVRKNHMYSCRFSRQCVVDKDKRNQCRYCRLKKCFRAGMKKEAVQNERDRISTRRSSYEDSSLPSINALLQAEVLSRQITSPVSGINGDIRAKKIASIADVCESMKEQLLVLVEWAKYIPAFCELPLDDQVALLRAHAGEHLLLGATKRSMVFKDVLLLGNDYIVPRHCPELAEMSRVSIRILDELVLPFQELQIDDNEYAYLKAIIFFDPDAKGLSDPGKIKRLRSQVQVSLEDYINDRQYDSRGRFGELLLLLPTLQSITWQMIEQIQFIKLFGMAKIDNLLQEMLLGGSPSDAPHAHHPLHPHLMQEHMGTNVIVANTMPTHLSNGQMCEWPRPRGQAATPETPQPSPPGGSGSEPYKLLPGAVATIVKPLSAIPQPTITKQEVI

One may read the AC50 as the midpoint of the concentration-response curve, whichever way the signal moves. In the case of `CCCOc1ccc(S(=O)(=O)N2CCN(CC)CC2)cc1-c1nc2c(CC)n(Cc3ccccn3)nc2c(=O)[nH]1`, the call in [1], in assay [2], in assay [4], in [5], in assay [6] and in [7] was inactive. The molecule was called inactive in [8], in assay [9], in assay [10], in assay [11], in [12] and in [13]. For the same molecule, in assay [3], the AC50 is 2.51 µM (active).
On to `CCc1ccc(O)c(C(C)(C)C)c1`, for which the molecule was called inactive in assay [1], in assay [2], in assay [5], in assay [14], in [6] and in assay [15]. For the same molecule, the call in assay [9], in assay [11], in assay [12] and in assay [13] was inactive. The AC50 in [3] is 43 µM (active); in assay [10] it was 53.4 µM (active).
In the case of `Cc1ccc(S(=O)(=O)NC(=O)NN2CCCCCC2)cc1`, the outcome in assay [1], in [2], in assay [3], in assay [5], in assay [16] and in assay [6] was inactive. The result in assay [15], in assay [8], in assay [9], in [10], in assay [11] and in [12] was inactive. Besides, in assay [13], the call was inactive.
As for `CCCC(CCC)C(=O)O`, the molecule was called inactive in assay [1], in [2], in [3], in [5], in assay [14] and in assay [16]. For the same molecule, the call in assay [6], in assay [8], in [9], in assay [10], in [11] and in assay [12] was inactive. In addition, the molecule was classed as inactive in assay [13].
`Cc1ncc([C@@H](CCCCCCc2ccc3c(n2)NCCC3)CC(=O)O)cn1`: the molecule was classed as inactive in [1], in [2], in assay [3], in [5], in [14] and in assay [16]. The outcome in assay [7], in [15], in [17], in assay [9], in [10] and in assay [11] was inactive. Besides, the result in assay [12] and in assay [13] was inactive.
